Structures are written as SMILES. About 2,700 (4%) of roughly 68,000 compounds showed an effect of 50% or more. The entries come from a sample that favours strong results as a whole.

The assay deals with Plasmodium berghei. Kind of assay: Screen against P. berghei liver stage (PbLuc), transformed with Luciferase, at 2uM. In kind it is functional, HepG2. The settings on record: tested at 2 uM.
In the case of `Cc1ccc(CN2C[C@H](OCC3CCN(C)CC3)[C@H]3COC[C@H]32)o1`, the INHIBITION came to -14.64%.
For the molecule `CCOc1ccc2[nH]c3c(N(C)CC4OCCO4)ncnc3c2c1`, the INHIBITION is reported as 38.64%.
As to `CCn1c(O)c(C(C)=O)c2cc(C)ccc21`, the INHIBITION is recorded as 30.48%.
Consider `CC1CN(Cc2ccccc2)CCCN1CCCS(C)(=O)=O` (centres undefined), for which the INHIBITION was 53.99%.
The result for `CC(NCc1cnn(C)c1)c1ccc(OCc2nccn2C)cc1` (centres undefined) reads 37.18%.
As for `NC(=O)C1CN(C(=O)NCC2(c3ccc(F)cc3)CCC2)CCO1` (centres undefined), the INHIBITION came out at -14.79%.
For `Cc1oc(C(C)C)cc1C(=O)N1CCN(c2cnn(C)c(=O)c2)CC1`, the INHIBITION was 86.36%.
On to `CC(C)(NCCOc1ccc(CC#N)cc1)c1nccs1`, for which the INHIBITION came to 56.89%.
In the case of `Cn1cc(CN2C[C@H]3CCC[C@@]3(COc3ccccn3)C2)cn1`, the INHIBITION was 4.38%.
In the case of `COC[C@]12COC[C@H]1CN(C(=O)c1ccc(F)cc1C)C2` it was 57.85%; in that of `COCCOc1ccc(NC(=O)C2CC(=O)N(C3CC3)C2)cn1` (centres undefined), -45.07%; in that of `CN(Cc1ccccc1-n1cccn1)c1nc(N)nc2c1CCNCC2`, 5.86%.
Take `Cc1cc(C2CCCN(S(=O)(=O)c3cn[nH]c3)C2)ccn1` (centres undefined): the INHIBITION was 49.07%.
Regarding `Cc1cnn(CC(C)Nc2nc(C)cc(N(C)C)n2)c1` (centres undefined), the INHIBITION was -28.68%.
As for `CC(C)COC1CC2(CCN(C(=O)Cc3ccccn3)CC2)C1`, the INHIBITION is given as -9.07%.
For `O=C(CCN1CCCCO1)NCc1cn2c(n1)SCC2`, the INHIBITION was 21.36%.
Take `Cc1nnc(N2CC[C@H]3C[C@@H](C(=O)NC4CCCC4)O[C@H]3C2)s1`: the INHIBITION amounted to -21.74%.
As to `COc1cccc([C@@H]2CN(C(=O)c3ccc(C)cc3O)C[C@H]2C(=O)O)c1`, the INHIBITION is given as 10.1%.
In the case of `O=C(NCCN1CCOCC1)c1cnc(Cc2ccc(F)cc2)s1` it was -42.16%; in that of `COc1cccc(CC2(C(=O)O)CCN(c3nccs3)CC2)c1`, 50.59%.
In the case of `CCOc1cc(CNC(=O)c2cnn(CC)c2C(F)(F)F)ccn1` it was -61.54%.
On to `CO[C@H]1CN(C(=O)c2cccc(C)n2)CC[C@@]12CCCO2`, for which the INHIBITION is listed as 19.91%.
In the case of `Cc1ccn(CCC(=O)NCc2ccc(C)o2)n1`, the INHIBITION came out at 19.49%.
For `CCCc1cc(C(=O)N[C@@H]2CC[C@@H](N3CCOCC3)[C@@H]2O)no1`, the INHIBITION turned out to be 4.06%.
The result for `CN(CCc1cccs1)CCc1nccs1` reads 55.25%.
With `COCCCC(=O)Nc1cc(Cl)c(Cl)cn1`, the INHIBITION was found to be 66.26%.
For `CCC1CCCCN1C(=O)c1ccnc(N(C)C)c1` (centres undefined), the INHIBITION is 16.84%.
With `Cc1noc([C@H]2C[C@H]3OCC[C@H]3N(C3CCC3)C2)n1`, the INHIBITION is 44.94%.
As for `O=C(Cn1ccc(C(=O)O)n1)Nc1c(Cl)cccc1Cl`, the INHIBITION is listed as 25.07%.
The result for `CN(Cc1cc(C2CC2)on1)C(=O)CN1C(=O)OC(C)(C)C1=O` reads 37.41%; that for `COc1ccccc1CN1C[C@@H](F)[C@@H](OCc2nc3ncccc3[nH]2)C1`, 55.57%; that for `O=C(Nc1ccc(-c2ccccc2)cc1)N1C[C@@H]2CNC[C@]2(C(=O)O)C1`, 51.42%.
In the case of `CCCn1nc2c(cc1=O)CN(Cc1cc(C)no1)CC2`, the INHIBITION is on record as 62%.
In the case of `O=C1CC(c2ccccc2)c2sc(C(=O)O)c(-c3ccccc3)c2N1` (centres undefined) it was 4.74%.
In the case of `O=C1NCCCc2c1oc1ccc(O)c(CN3CCOCC3)c21`, the INHIBITION is recorded as 10.49%.
The result for `CC(C(=O)Nc1ccnn1C(C)C)N1CCN(Cc2ccccc2)CC1` (centres undefined) reads 47.68%; that for `O=C(c1ccccc1-c1nc[nH]n1)N1CCOC(C(F)(F)F)C1` (centres undefined), -99.7%; that for `CC(C)NC(=O)CNC(=O)C12CCC(=O)N1c1cc(Cl)ccc1S2` (centres undefined), 62.51%.
In the case of `O=c1[nH]c(N2CCCCC2)nc2c1CCN(Cc1cccnc1)C2`, the INHIBITION is reported as 43.23%.
As to `Cc1nn(C(C)C)c(C)c1CN1CCN(C2CCCCC2)C(=O)C1`, the INHIBITION turned out to be -22.72%.
In the case of `CCc1ccc(CN2CCCn3c(nc(Cn4ccnc4)cc3=O)C2)o1` it was 54.56%; in that of `CCN1CCN(c2ccc(CNC(=O)c3ccccc3F)cn2)CC1`, 20.41%.
For the molecule `COCC(O)CN1CCC(NC(=O)c2cscc2C)CC1` (centres undefined), the INHIBITION came out at 50.93%.
Regarding `O=C(c1cnc(C2CC2)s1)N1CCCCC1Cn1cccn1` (centres undefined), the INHIBITION was found to be 21.31%.
Take `O=C(O)[C@H]1OCC(=O)N(Cc2cccc(F)c2)[C@@H]1c1ccc(Cl)cc1`: the INHIBITION worked out at -4.48%.
In the case of `O=C1NC2(CCN(Cc3nccs3)CC2)CC1c1ccncc1` (centres undefined) it was 53.54%.
On to `CCc1cc(NCCNC(C)=O)nc(N2CCCC2)n1`, for which the INHIBITION is on record as -36.65%.
For `Cc1cn2c(=O)c(-c3ccnc(N(C)C4CCCCC4)n3)cnc2s1`, the INHIBITION was -35.83%.
For `CS(=O)(=O)NC(=O)c1ccn(-c2ccccc2Cl)n1`, the INHIBITION was found to be -61.69%.
For the molecule `Cc1nc2n(n1)CC(NCc1cnn(-c3ccccc3)n1)CC2` (centres undefined), the INHIBITION is reported as 24.88%.
As for `CC(C)n1cnnc1C1CCCN(S(=O)(=O)CCCF)C1` (centres undefined), the INHIBITION is listed as -33.29%.
`O=C(c1cnccn1)N1CCN2C[C@H](OCc3ccccc3F)C[C@H]2C1`: the INHIBITION came out at -6.88%.
Turning to `CN(Cc1nnc(-c2ccco2)o1)C1CCCN(c2cccnn2)C1` (centres undefined), the INHIBITION is on record as 53.03%.
In the case of `Cn1cc(CN2CCCCC2c2ccc(-c3cccc(Cl)c3)nc2)cn1` (centres undefined), the INHIBITION is recorded as 15.59%.
`Cn1cc(I)c(C(=O)NCCCn2cc(Br)cn2)n1`: the INHIBITION was determined as -6.71%.
The result for `CN(CCCNC(=O)c1ccccc1OCC(N)=O)CC(F)(F)F` reads 51.96%.
The result for `Cc1nn(C)c(C)c1C(=O)NCc1ccnc(OCC(F)(F)F)c1` reads 11.09%; that for `COC1[C@@H]2CC[C@H]1CN(c1nc(C)nc3sccc13)C2` (some centres undefined), 32.26%.
The result for `CC(C)N1CCO[C@@H]2CN(C(=O)Cc3cccs3)CC[C@@H]2C1` reads -7.26%.
Turning to `CCc1nc(CN2CCN(C(=O)c3cc(C)no3)CC2)cs1`, the INHIBITION is 36.73%.
For the molecule `CC(=O)N1CCO[C@@H]2CN(S(=O)(=O)c3cccnc3)C[C@@H]2C1`, the INHIBITION is -37.03%.
Turning to `O=C1NCCN1CCNc1cc(-c2ccccc2)nc2ccnn12`, the INHIBITION was found to be -8.8%.
On to `Cc1cc2nc(CO[C@H]3CN(C4CCCCC4)C[C@H]3F)[nH]c2cc1C`, for which the INHIBITION was found to be 18.65%.
As to `CC(=O)N1CCC2(CCN(S(=O)(=O)c3ccccc3)CC2)C1`, the INHIBITION came to 11.18%.
The result for `CN(Cc1nnc2n1CCC2)C(=O)Cc1ccc2c(c1)CCC2` reads -9.49%.
`c1ccc(CN2CCCC2Cn2cncn2)nc1` (centres undefined): the INHIBITION was determined as 23.11%.
Take `Cc1cc(CNCc2c(C(C)C)nn(C)c2N2CCOCC2)no1`: the INHIBITION was 22.16%.
`CCOc1ncccc1NC(=O)NC1CCN(S(C)(=O)=O)CC1`: the INHIBITION worked out at -68.26%.
Regarding `CC(c1ccon1)N(C)S(=O)(=O)NCc1ccccc1` (centres undefined), the INHIBITION is given as -6.7%.

(Values after ChEMBL document CHEMBL4513216, “Probing the Open Global Health Chemical Diversity Library for Multistage-Active Starting Points for Next-Generation Antimalarials” (ACS Infect Dis, 2020).)
